Reference: PubChem BioAssay
The source made the active and inactive calls.

What was measured:
[1] = tested on: PRMT1 (protein arginine N-methyltransferase 1); test: PRMT1 binders on small-molecule microarrays, primary screen, biochemical, small-molecule microarray, 635 nm fluorescence (AID 1088); settings: small-molecule microarray binding, higher = more signal;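 further: binding of Prmt1 protein to compounds spotted on small-molecule microarray slides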
[2] = yeast growth modulation, basal conditions, primary screen, YJM789 clinical isolate, OD600, 24 h (AID 1089);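 further: growth of clinical yeast isolate S. cerevisiae YJM 789 seeded 1000 cells per well; test concentration not given here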; settings: S. cerevisiae YJM789 growth, higher = more signal, called active from +8 up or from −8 down
[3] = fission yeast growth modulation, primary screen, strain 972, OD600, 24 h, no modulator (AID 1090);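 further: basal condition with compound alone and no growth modifier present; test concentration not given here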; settings: S. pombe 972 growth, higher = more signal, called active from +8 up or from −8 down
[4] = S. cerevisiae growth modulation with rapamycin, primary screen, strain BY4716, OD600, 96 h (AID 1091); settings: higher = more signal, called active from +8 up or from −8 down; further: test concentration not given here
[5] = biological target: Torsin-1A-interacting protein 2 (Homo sapiens) (UniProt Q8NFQ8); test: LULL1 binders on small-molecule microarray, primary screen, cell lysate, human LULL1 lysate, 635/667 nm fluorescence (AID 1092); settings: hLULL1 lysate binding, 635 nm fluorescence, higher = more signal;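 further: probe is lysate of COS7 cells overexpressing human LULL1; score merges per-feature 667 nm fluorescence with signal-to-noise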
[6] = E. coli growth modulation, two-sided OD650, primary screen, E. coli filamentation project, strain DRC41, 24 h (AID 1093); settings: OD650, 24 h, higher = more signal, called active from +8 up or from −8 down;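 further: MC1000 strain lacking acrAB efflux and sulA so SOS filamentation is blocked; test concentration not given here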
[7] = small-molecule microarray binders of probe aLefty2, primary screen, biochemical, biotinylated probe, 635/667 nm fluorescence (AID 1094); settings: higher = more signal;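 further: score merges spot fluorescence near 667 nm with spot signal-to-noise ratio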
[8] = tested on: Noggin (protein binding on small-molecule microarray); test: Noggin binders on small-molecule microarray, primary screen, biochemical, 635/667 nm fluorescence (AID 1095); settings: 635 nm fluorescence, higher = more signal;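 further: score merges 667 nm feature fluorescence with signal to noise over triplicate slides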
[9] = biological target: Neurogenic locus notch homolog protein 3 (Homo sapiens) (UniProt Q9UM47); test: NOTCH3 binders on small-molecule microarray, primary screen, biochemical, 635/667 nm fluorescence (AID 1096); settings: NOTCH3 binding, 635 nm fluorescence, higher = more signal
[10] = small-molecule microarray binders of probe aEGFR, primary screen, biochemical, biotinylated probe, 635/667 nm fluorescence (AID 1097); settings: higher = more signal;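 further: probe is a biotinylated anti-EGFR antibody binding compounds printed on slides; score combines fluorescence near 667 nm and signal to noise of each spot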

Neurogenic locus notch homolog protein 3 (Homo sapiens), sequence (Q9UM47 whole entry, looked up): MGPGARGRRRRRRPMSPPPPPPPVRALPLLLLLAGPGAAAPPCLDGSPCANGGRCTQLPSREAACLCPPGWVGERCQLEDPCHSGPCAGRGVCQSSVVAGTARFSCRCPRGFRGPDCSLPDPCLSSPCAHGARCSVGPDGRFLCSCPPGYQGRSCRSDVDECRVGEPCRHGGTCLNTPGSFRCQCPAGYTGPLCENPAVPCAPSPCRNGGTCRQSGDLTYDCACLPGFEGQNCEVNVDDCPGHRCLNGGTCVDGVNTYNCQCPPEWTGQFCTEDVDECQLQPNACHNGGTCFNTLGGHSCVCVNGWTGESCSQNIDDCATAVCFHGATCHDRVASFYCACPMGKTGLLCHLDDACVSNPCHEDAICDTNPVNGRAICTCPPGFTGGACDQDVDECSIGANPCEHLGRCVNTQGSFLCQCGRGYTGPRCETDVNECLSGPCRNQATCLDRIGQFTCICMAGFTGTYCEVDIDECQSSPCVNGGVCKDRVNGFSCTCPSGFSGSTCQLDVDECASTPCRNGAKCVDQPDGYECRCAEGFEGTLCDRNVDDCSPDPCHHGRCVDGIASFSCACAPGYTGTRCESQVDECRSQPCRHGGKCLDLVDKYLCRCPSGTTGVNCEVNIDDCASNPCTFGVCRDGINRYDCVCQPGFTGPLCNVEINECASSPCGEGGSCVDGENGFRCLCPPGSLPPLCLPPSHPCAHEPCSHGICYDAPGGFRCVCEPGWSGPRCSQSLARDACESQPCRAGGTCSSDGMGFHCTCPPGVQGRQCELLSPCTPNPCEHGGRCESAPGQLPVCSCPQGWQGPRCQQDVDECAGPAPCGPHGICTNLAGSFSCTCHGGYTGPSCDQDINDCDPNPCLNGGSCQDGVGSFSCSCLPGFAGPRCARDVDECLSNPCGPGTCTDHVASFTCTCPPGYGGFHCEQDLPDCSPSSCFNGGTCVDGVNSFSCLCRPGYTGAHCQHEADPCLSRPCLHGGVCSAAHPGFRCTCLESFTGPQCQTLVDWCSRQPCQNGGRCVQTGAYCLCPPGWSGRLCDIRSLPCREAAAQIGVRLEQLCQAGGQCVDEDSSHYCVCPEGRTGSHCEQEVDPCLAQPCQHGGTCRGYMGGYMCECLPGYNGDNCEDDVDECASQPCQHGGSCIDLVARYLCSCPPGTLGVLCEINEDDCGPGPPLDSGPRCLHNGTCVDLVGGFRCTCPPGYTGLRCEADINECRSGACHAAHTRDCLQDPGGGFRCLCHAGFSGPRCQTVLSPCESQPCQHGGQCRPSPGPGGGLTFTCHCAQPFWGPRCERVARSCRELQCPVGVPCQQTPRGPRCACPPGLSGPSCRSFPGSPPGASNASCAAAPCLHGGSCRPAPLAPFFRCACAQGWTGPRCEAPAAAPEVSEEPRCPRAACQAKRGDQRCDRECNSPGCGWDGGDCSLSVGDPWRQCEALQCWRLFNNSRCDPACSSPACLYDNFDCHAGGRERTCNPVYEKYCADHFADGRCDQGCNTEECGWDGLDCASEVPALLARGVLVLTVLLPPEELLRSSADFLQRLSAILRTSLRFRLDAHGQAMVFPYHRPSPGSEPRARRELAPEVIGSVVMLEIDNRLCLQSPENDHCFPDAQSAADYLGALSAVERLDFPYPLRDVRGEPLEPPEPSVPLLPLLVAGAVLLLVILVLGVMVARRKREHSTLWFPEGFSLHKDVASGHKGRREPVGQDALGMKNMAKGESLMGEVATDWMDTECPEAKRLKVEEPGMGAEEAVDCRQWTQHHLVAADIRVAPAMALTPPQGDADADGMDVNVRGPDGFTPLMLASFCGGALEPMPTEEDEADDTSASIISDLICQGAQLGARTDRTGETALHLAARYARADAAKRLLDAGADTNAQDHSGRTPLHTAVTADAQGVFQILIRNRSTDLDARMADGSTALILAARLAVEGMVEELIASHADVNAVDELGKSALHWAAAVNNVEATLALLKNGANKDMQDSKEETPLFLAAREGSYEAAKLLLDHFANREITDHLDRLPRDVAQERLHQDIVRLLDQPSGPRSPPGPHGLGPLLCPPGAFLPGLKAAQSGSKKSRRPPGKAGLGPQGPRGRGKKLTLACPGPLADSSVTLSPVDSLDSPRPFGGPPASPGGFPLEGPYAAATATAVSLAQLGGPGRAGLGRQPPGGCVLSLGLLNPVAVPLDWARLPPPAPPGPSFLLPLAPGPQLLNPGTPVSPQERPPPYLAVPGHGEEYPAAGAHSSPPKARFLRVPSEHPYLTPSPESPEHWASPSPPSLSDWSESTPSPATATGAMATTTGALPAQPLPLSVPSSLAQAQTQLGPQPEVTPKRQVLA
Torsin-1A-interacting protein 2 (Homo sapiens), sequence (Q8NFQ8 whole entry, looked up): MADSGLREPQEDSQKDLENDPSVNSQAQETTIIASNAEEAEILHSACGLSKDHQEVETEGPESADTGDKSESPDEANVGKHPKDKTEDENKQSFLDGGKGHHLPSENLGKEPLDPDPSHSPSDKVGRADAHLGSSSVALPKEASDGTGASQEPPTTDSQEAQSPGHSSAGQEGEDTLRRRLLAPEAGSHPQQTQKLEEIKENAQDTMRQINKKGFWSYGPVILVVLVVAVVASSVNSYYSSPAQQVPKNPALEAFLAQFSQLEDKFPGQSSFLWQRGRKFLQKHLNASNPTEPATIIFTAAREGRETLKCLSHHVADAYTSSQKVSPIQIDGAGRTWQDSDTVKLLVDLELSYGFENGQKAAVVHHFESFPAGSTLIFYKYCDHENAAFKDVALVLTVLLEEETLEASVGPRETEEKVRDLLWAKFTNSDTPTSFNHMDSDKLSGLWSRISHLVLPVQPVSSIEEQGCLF

| SMILES | composite z-score [1] | z-score [2] | z-score [3] | z-score [4] | composite z-score [5] | z-score [6] | composite z-score [7] | composite z-score [8] | composite z-score [9] | composite z-score [10] |
| --- | --- | --- | --- | --- | --- | --- | --- | --- | --- | --- |
| C=CC[C@@H](OC(=O)Nc1ccc(OC)cc1)c1ccc(O)c2ccccc12 | 1.28 | -23.6 (active) | -19.6 (active) | -1.31 (inactive) | 2.28 | 1.05 (inactive) | -0.142 | 1.46 | 1.05 | 0.0225 |
| N#Cc1ccc(NN2C(C(O)C3CCCCC3)C=CC3C(=O)N(c4ccccc4)C(=O)C32)cc1 (stereo not given) | 1.45 | -0.21 (inactive) | 0.661 (inactive) | 2.46 (inactive) | 3.26 | -1.08 (inactive) | 0.217 | -0.0519 | 1.03 | 0.0065 |
| O=C1OCCC=C[C@H]2OC34C=CCN(Cc5ccccc5)C(=O)[C@H]3N(CCCCCO)C(=O)[C@@H]4C12 (stereo not given in full) | 0.878 | 1.5 (inactive) | -0.0407 (inactive) | -0.188 (inactive) | 3.74 | 1.42 (inactive) | -0.171 | -0.748 | -0.483 | -0.252 |
| CC(C)Cc1ccc(CN2CC[C@@H](NS(=O)(=O)c3ccccc3)C2)cc1 | 1.01 | -14.6 (active) | -20.9 (active) | -3.57 (inactive) | 0.846 | -19.6 (active) | -0.296 | 0.864 | 0.12 | -0.154 |
| CCOC(=O)C1=C[C@@H](CC)N(S(=O)(=O)c2ccc(C)cc2)[C@H]1c1ccccc1 | 1.18 | -0.595 (inactive) | 0.849 (inactive) | 0.567 (inactive) | 2.71 | -0.556 (inactive) | 0.097 | 0.13 | 1.1 | 0.0356 |
| CCCCC(O)C1C=CC2C(=O)N(C3CCCCC3)C(=O)C2N1Nc1ccc(OC)cc1 (stereo not given) | 1.19 | 0.595 (inactive) | 0.241 (inactive) | 1.15 (inactive) | 2.77 | 0.202 (inactive) | 0.165 | 0.5 | 1.1 | -0.0661 |
| CO[C@H]1O[C@H](CO)[C@@H](OC(=O)Nc2ccc(Oc3ccccc3)cc2)[C@H](OC(=O)Nc2ccccc2)[C@H]1OC(=O)Nc1ccccc1 | 1.55 | 1.48 (inactive) | 0.613 (inactive) | -1.75 (inactive) | 3.26 | 0.939 (inactive) | 0.286 | 0.7 | 1.13 | 0.13 |
| O=C1N(CCS(=O)(=O)c2ccccc2)Cc2ccccc2[C@H]2OC(c3ccc(OCCCO)cc3)=N[C@@]12CCS(=O)(=O)c1ccccc1 | 1.57 | 1.91 (inactive) | 1.62 (inactive) | 8.55 (active) | 3.01 | -0.409 (inactive) | 0.417 | 0.894 | 1.06 | 0.162 |
| COCCOC(=O)N1C(=O)[C@@]2(c3cc(C#CCC(C(=O)OC)C(=O)OC)ccc31)[C@H](C(=O)N1CCCCCCC1)[C@H]1C(=O)O[C@H](c3ccccc3)[C@H](c3ccccc3)N1[C@@H]2c1ccc(OCCO)cc1 | 1.54 | 1.47 (inactive) | 0.168 (inactive) | 2.66 (inactive) | 4.11 | 0.275 (inactive) | 1.66 | 2.02 | 1.05 | 1.26 |
| [N-]=[N+]=NCc1ccccc1C[C@@]1(C(=O)NCC(O)CO)N=C(c2ccc(OCCCO)cc2)O[C@@H]1c1ccccc1CN=[N+]=[N-] (stereo not given in full) | 1.52 | -0.235 (inactive) | 0.648 (inactive) | 1.34 (inactive) | 3.68 | 0.526 (inactive) | 0.0942 | 0.875 | 0.474 | -0.197 |
| C=CCOC(=O)[C@H]1[C@@H]2C(=O)O[C@@H](c3ccccc3)[C@@H](c3ccccc3)N2[C@@H](c2ccc(OCCOC(=O)[C@@H]3C[C@@H]4C(=O)N5CCC[C@H]5C(=O)N4[C@@H]3c3ccc(O)cc3)cc2)[C@]12C(=O)Nc1ccccc12 | 1.53 | 0.821 (inactive) | 1.64 (inactive) | 3.79 (inactive) | 2.63 | 0.621 (inactive) | -0.0984 | 1.15 | 0.799 | -0.096 |
| O=C1C[C@]2(c3ccc([N+](=O)[O-])cc3)C(=O)N(CC(F)(F)F)c3cc(CO)ccc3[C@H]2N1CC12CC3CC(CC(C3)C1)C2 | 1.08 | 0.116 (inactive) | 1.21 (inactive) | -1.69 (inactive) | 2.49 | -0.577 (inactive) | -0.145 | 0.363 | -0.234 | -0.0972 |
| CCOC(=O)C[C@H]1[C@H](OC(=O)Cc2ccc3c(c2)OCO3)[C@@H](NC(=O)c2ccc(-c3ccccc3)cc2)c2cc(OCCCO)ccc2N1C(=O)c1ccccc1 | 0.869 | 0.22 (inactive) | -0.661 (inactive) | 0.712 (inactive) | 1.81 | 1.96 (inactive) | -0.137 | 0.267 | 0.643 | 0.0027 |
| O=C1C=CC(=O)[C@@H]2CC(COc3ccccc3)=C3[C@@H](CCc4ccccc4)OB(O)C[C@@H]3[C@H]12 | 0.702 | 0.168 (inactive) | -8.15 (active) | 0.203 (inactive) | -0.188 | -0.125 (inactive) | -0.289 | 0.533 | 0.49 | 0.0338 |
| CCC(CC)C(O)C1C=CC2C(=O)N(c3ccccc3)C(=O)C2N1Nc1ccc(C#N)cc1 (stereo not given) | 1.55 | -0.295 (inactive) | 0.621 (inactive) | 1.28 (inactive) | 3.2 | -0.279 (inactive) | 0.615 | -0.136 | 1.04 | 0.334 |
| C=CC(COC(C)=O)NS(=O)(=O)c1ccc(Br)cc1 (stereo not given) | 0.1 | -0.141 (inactive) | -0.467 (inactive) | -0.9 (inactive) | 0.185 | -0.975 (inactive) | 0.0216 | 0.598 | 0.604 | 0.0749 |
| COc1ccc([Si](C)(C)[C@H]2[C@H](CCn3cc([C@H](O)c4ccccc4)nn3)O[C@@]3(C(=O)N(Cc4cccc(N5CCC5=O)c4)c4ccccc43)[C@@H]2C)cc1 | 0.423 | -1.89 (inactive) | 0.399 (inactive) | 1.82 (inactive) | 0.276 | 1.41 (inactive) | -0.196 | 0.806 | 0.349 | -0.167 |
| CC(C)C(=C=CC[C@H](O)c1ccccc1OCCO)C[C@H](O)c1ccccn1 | 0.813 | 0.241 (inactive) | -0.709 (inactive) | -0.365 (inactive) | 2.27 | 0.662 (inactive) | 0.0374 | 0.247 | 0.719 | 0.151 |
| O=c1cccc(C=Cc2ccccc2)o1 | -0.127 | -0.411 (inactive) | -1.06 (inactive) | 1.14 (inactive) | -0.756 | 0.573 (inactive) | -0.214 | 0.104 | -1.13 | -0.142 |
| CC(c1ccccc1)C(O)C1C=CC2C(=O)NC(=O)C2N1Nc1ccccn1 (stereo not given) | 1.43 | 0.978 (inactive) | 0.704 (inactive) | 1.17 (inactive) | 1.52 | -0.88 (inactive) | 0.136 | 0.361 | 1.12 | -0.0159 |
| C=CCOC(=O)[C@@H]1[C@H]2C(=O)O[C@H](c3ccccc3)[C@H](c3ccccc3)N2[C@H](c2ccc(OCCOC(=O)[C@@H]3C[C@@H]4C(=O)N[C@@H](Cc5ccccc5)C(=O)N4[C@@H]3c3cccc(OCCO)c3)cc2)[C@@]12C(=O)Nc1ccc(I)cc12 | 1.53 | 1.39 (inactive) | 2.04 (inactive) | 4.55 (inactive) | 1.83 | 0.0087 (inactive) | -0.0286 | 1.5 | 0.974 | 0.0042 |
| CN1C(=O)C2C=CC(C(O)c3ccccn3)N(Nc3ccccc3)C2C1=O (stereo not given) | 0.949 | 0.826 (inactive) | 0.632 (inactive) | 1.23 (inactive) | 0.68 | -0.324 (inactive) | 0.0524 | 0.021 | 0.186 | -0.0746 |
| COC(=O)C1=CC(CCCO)=CC(C2CC2)N(Cc2sc3ccccc3c2Cl)C=C1C(=O)OC (stereo not given) | 1.54 | 0.258 (inactive) | -3.05 (inactive) | -1.55 (inactive) | 3.36 | 0.404 (inactive) | 0.198 | 0.346 | 1.16 | 0.0746 |
| NC(=O)NCC#Cc1ccc2c(c1)[C@]1(C(=O)N2)[C@H](C(=O)NC[C@H](O)c2ccccc2)[C@H]2C(=O)O[C@H](c3ccccc3)[C@H](c3ccccc3)N2[C@@H]1c1ccc(O)cc1 | 1.39 | 1.94 (inactive) | 1.06 (inactive) | 3.72 (inactive) | 2.9 | -0.412 (inactive) | 0.138 | 1.27 | 1.13 | 0.151 |
| COc1ccc(C#Cc2ccc3c(c2)[C@]2(C(=O)N3)[C@H](C(=O)NC[C@H](O)c3ccccc3)[C@H]3C(=O)O[C@H](c4ccccc4)[C@H](c4ccccc4)N3[C@@H]2c2ccccc2OCCO)cc1 | 1.54 | 2.23 (inactive) | 2.01 (inactive) | 4.39 (inactive) | 2.94 | 0.413 (inactive) | 0.0179 | 1.4 | 1.06 | -0.0192 |
| COc1ccc(C#Cc2ccc3c(c2)[C@]2(C(=O)N3)[C@H](c3ccc(O)cc3)N3[C@H](c4ccccc4)[C@H](c4ccccc4)OC(=O)[C@H]3[C@@H]2C(=O)NC[C@H](O)c2ccccc2)cc1 | 0.958 | 2.29 (inactive) | 0.241 (inactive) | 1.75 (inactive) | 2.17 | 0.864 (inactive) | -0.0778 | 0.897 | 1.01 | 0.0221 |
| [N-]=[N+]=Nc1ccccc1C[C@]1(C(=O)NCCN2CCOCC2)N=C(c2ccc(OCCCO)cc2)O[C@H]1c1ccccc1 | 1.31 | 3.66 (inactive) | -1.17 (inactive) | -1.78 (inactive) | 3.24 | 0.681 (inactive) | 0.0029 | 0.599 | 0.482 | 0.0756 |
| COCCOC(=O)N1C(=O)[C@@]2(c3cc(C#CCC(C(=O)OC)C(=O)OC)ccc31)[C@H](c1ccc(O)cc1)N1[C@H](c3ccccc3)[C@H](c3ccccc3)OC(=O)[C@H]1[C@@H]2C(N)=O | 1.28 | -0.151 (inactive) | 0.431 (inactive) | 0.291 (inactive) | 3.06 | -0.138 (inactive) | 0.216 | 0.604 | 0.828 | 0.0717 |
